Among the data in PubChem BioAssay (Tox21) are Potency, activity change, positive = activation and outcome values, retold here.

Structures are written as SMILES. Values joined by “and” are separate entries in the source; they are usually repeats but may differ in a detail not shown here. Identical values can stand only once. Inconclusive results are not listed. More than one record can exist for a structure, and the calls need not agree. Active and inactive are the calls of the source. Unless noted, calls come from the whole dose curve; as a rule, active = well fitted curve in the direction sought with a large enough effect in the repeat runs; inconclusive = weak or mixed curves; inactive = no such curve, though single readings can be large; an effect the other way counts as inactive or inconclusive.

Experiment [1] has as its target Luciferin 4-monooxygenase (Photinus pyralis) (UniProt P08659). Kind of experiment: qHTS assay to identify small molecule inhibitors of firefly luciferase (AID 1224835). Note: nearly all actives have a fitted effect of over 25% in size. A digest of the protocol:
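Biochemical qHTS: compounds run as interplate titrations against purified firefly enzyme, with D-luciferin and ATP each at its KM concentration. Light output recorded by CCD imaging.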

Experiment [2] is described as follows: qHTS assay to identify small molecule agonists of the constitutive androstane receptor (CAR) signaling pathway - cell viability counter screen (AID 1224836). Note: nearly all actives have a fitted effect of over 45% in size. The procedure, abridged:
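Counter screen multiplexed with the CAR reporter readout: HepG2 cells co-transfected with hCAR and the CYP2B6-2.2kb construct receive a 15-concentration compound series and 0.75 uM PK11195 (final), then CellTiter-Fluor fluorescence is read after 23 h.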

Experiment [3] in a line: qHTS assay to identify small molecule antagonists of the constitutive androstane receptor (CAR) signaling pathway - cell viability counter screen (AID 1224837). Note: nearly all actives have a fitted effect of over 45% in size. The procedure, abridged:
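To flag cytotoxic false antagonists, HepG2 hCAR/CYP2B6-2.2kb cells were treated 23 hr with 15-concentration compound series and 50 nM CITCO at 37 C/5% CO2; CellTiter-Fluor fluorescence was the measured end point.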

The target of experiment [4] is Nuclear receptor subfamily 1 group I member 3 (Homo sapiens) (UniProt Q14994). Kind of experiment: qHTS assay to identify small molecule antagonists of the constitutive androstane receptor (CAR) signaling pathway (AID 1224838).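 Note: HepG2 cells stably expressing hCAR with CYP2B6 luciferase reporter stimulated by CITCO; nearly all actives have a fitted effect of over 40% in size.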 A digest of the protocol:
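Human hepatoma HepG2 cells expressing hCAR and a CYP2B6 promoter (2.2 kb) luciferase construct; compound titration (15 points) with 50 nM CITCO final, 24 h at 37 C/5% CO2; luminescence via ONE-Glo after 30 min at room temperature.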

Experiment [5] can be described thus: qHTS assay to identify small molecule antagonists of the estrogen related receptor signaling pathway with the pleiotropic PPARgamma coactivator (PGC) from Tox21 10K library - cell viability counter screen (AID 1224840; active = well fitted cell-killing curve with a large enough effect in the repeat runs, not every such curve was filed as active; note: nearly all actives have a fitted effect of over 40% in size). A digest of the protocol: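 Seeded PGC/ERR cells (2,000/well, 6 h, 37 C/5% CO2) get compound by pin tool; 17.5 h incubation at 37 C; CellTiter-Fluor added, 30 min, fluorescence measured.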

Experiment [6] in a line: qHTS assay to identify small molecule antagonists of the estrogen related receptor signaling pathway with the pleiotropic PPARgamma coactivator (PGC) from Tox21 10K library (AID 1224841; call rule not given here; note: actives are mostly falling curves and most rising ones were filed inactive; nearly all actives have a fitted effect of over 50% in size). A digest of the protocol:
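Test chemicals dissolved in DMSO were applied to pre-incubated (6 h) PGC/ERR cells at 2,000 cells/well for an 18 h, 37 C treatment; reporter luminescence was then read using One-Glo.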

Experiment [7] can be described thus: qHTS assay to identify small molecule agonists of the estrogen related receptor signaling pathway with the pleiotropic PPARgamma coactivator (PGC) from Tox21 10K library (AID 1224842). Note: nearly all actives have a fitted effect of over 15% in size. A digest of the protocol: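 PGC/ERR reporter cell line, 2,000 cells per well, incubated 6 h at 37 C before 23 nL compound in DMSO was added. After 18 h at 37 C, One-Glo luminescence read following 30 min at room temperature.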

Experiment [8] deals with Thyrotropin receptor (Homo sapiens) (UniProt P16473). Kind of experiment: qHTS assay to identify small molecule agonists of the thyroid stimulating hormone receptor (TSHR) signaling pathway (AID 1224843; calls by dose curve; note: nearly all actives have a fitted effect of over 45% in size). A digest of the protocol: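 HEK293/TSHR, 800 cells/well; cpd 30 min RT; add cAMP-d2 + anti-cAMP-cryptate, 1 h RT; fluorescence read on plate reader. 15-pt titration, n=3.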

The nature of experiment [9]: qHTS assay to identify small molecule agonists of the hypoxia (HIF-1) signaling pathway - cell viability counter screen (AID 1224844; calls by dose curve; note: nearly all actives have a fitted effect of over 50% in size). A digest of the protocol: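 HRE-bla ME-180; 0.5% dFBS; cpd 17 h, 37C, 5% CO2; CellTiter-Glo lum., 30 min RT, post-FRET read, same wells.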
The nature of experiment [10]: qHTS assay to identify small molecule agonists of the hypoxia (HIF-1) signaling pathway (AID 1224846; active = well fitted activation curve with a large enough effect in the signal ratio in the repeat runs, not every such curve was filed as active; the % refers to the signal ratio). The procedure, abridged:
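Reporter induction in HRE-bla ME-180 cells is taken as agonism: cells sit 5 hrs after plating, receive compounds or DMSO only, incubate 17 hrs at 37C under 5% CO2, and are loaded with CCF4-AM for beta-lactamase FRET measurement.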

Experiment [11] in a line: qHTS assay to identify small molecule agonists of H2AX - cell viability counter screen (AID 1224847; calls by dose curve; note: top concentration of the series differs between compounds; nearly all actives have a fitted effect of over 30% in size). A digest of the protocol: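 We seed wild-type CHO-K1 cells overnight, treat them for 3 hr at 37C with compounds in 15-concentration series, and quantify remaining viability by CellTiter-Glo luminescence.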
Experiment [12] can be described thus: qHTS assay to identify small molecule antagonists of the estrogen related receptor (ERR) signaling pathway from Tox21 library (AID 1224848). Note: nearly all actives have a fitted effect of over 50% in size. A digest of the protocol: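 Compounds dissolved in DMSO are pin-transferred onto ERR reporter cells (2,000 per well) that have settled for 6 h at 37 C. Plates then incubate 18 h at 37 C before ONE-Glo luciferase reagent and a luminescence read 30 min later.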

The nature of experiment [13]: qHTS assay to identify small molecule agonists of the estrogen related receptor (ERR) signaling pathway from Tox21 library (AID 1224849; calls by dose curve; note: nearly all actives have a fitted effect of over 15% in size). Conditions: ERR reporter cell line, ONE-Glo luciferase, 18 h; at 92.4 µM (top of the series). A digest of the protocol: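 Tox21 compounds tested for ERR agonism in an NTP reporter cell line: 18 h treatment at 37 C, then ONE-Glo luminescence.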

Experiment [14] can be described thus: qHTS RealTime-Glo MT Cell Viability Assay in HepG2 cells - 24 hour (AID 1224867). Note: nearly all actives have a fitted effect of over 50% in size. A digest of the protocol: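 qHTS, HepG2, 600 cells/well, RealTime-Glo (NanoLuc + prosubstrate) added with cells; 5 h preincubation; DMSO compound addition; 37 C; luminescence at 0/8/16/24/32/40 h.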
Experiment [15] in a line: qHTS RealTime-Glo MT Cell Viability Assay in HEK293 cells - 32 hour (AID 1224868). A digest of the protocol:
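Assay medium contained NanoLuc luciferase plus cell-permeant prosubstrate, added with HEK293 cells at 600 cells/well. After 5 h at 37 C/5% CO2 compounds were added; plates stayed at 37 C for 40 h with serial luminescence reads.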

The nature of experiment [16]: A CellTox Green Cytotoxicity Assay to monitor cytotoxicity in HEK293 cells - 0 hour (AID 1224869). Note: nearly all actives have a fitted effect of over 50% in size. A digest of the protocol:
(§1)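 Tox21 screen in HEK293: membrane-impermeant cyanine dye fluoresces on binding dead-cell DNA; compound pinned 5 h post-seeding, plates held at 37 C, signal read repeatedly through 40 h.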

Experiment [17] can be described thus: A CellTox Green Cytotoxicity Assay to monitor cytotoxicity in HEK293 cells - 40 hour (AID 1224871). Note: nearly all actives have a fitted effect of over 45% in size. A digest of the protocol:
as §1

The target of experiment [18] is Nuclear receptor subfamily 1 group I member 3 (Homo sapiens) (UniProt Q14994). Kind of experiment: qHTS assay to identify small molecule agonists of the constitutive androstane receptor (CAR) signaling pathway (AID 1224839). Note: nearly all actives have a fitted effect of over 15% in size. Note: potency is the fitted concentration of half-maximal effect. The procedure, abridged:
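A 15-concentration quantitative screen uses HepG2 cells co-transfected stably with human CAR and CYP2B6-2.2kb reporter. Treatment lasts 24 h with 0.75 uM PK11195 final present; ONE-Glo luminescence is the signal.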

Experiment [19] in a line: qHTS RealTime-Glo MT Cell Viability Assay in HepG2 cells - 40 hour (AID 1224870). Note: nearly all actives have a fitted effect of over 50% in size. A digest of the protocol: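 HepG2 cells (600/well) mixed with RealTime-Glo MT reagent, settled 5 h at 37 C/5% CO2 before compound addition. Nonlytic NanoLuc luminescence from viable-cell prosubstrate reduction read repeatedly during 40 h treatment at 37 C.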
Experiment [20] can be described thus: qHTS assay to identify small molecule agonists of H2AX (AID 1224845; active = well fitted activation curve with a large enough effect in the signal ratio in the repeat runs, not every such curve was filed as active; the % refers to the signal ratio). The procedure, abridged:
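Wild-type CHO-K1 cells, plated overnight, exposed 3hr at 37C to 15 concentrations (0.76% DMSO final). Lysed, then HTRF anti-pH2AX (S139) cryptate and anti-H2AX-d2 antibodies, 24 hr room temperature; 665/620 nm emission read.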
% is set by controls: 0 for no effect and ±100 for the full control effect.

Chain of Luciferin 4-monooxygenase (Photinus pyralis) (P08659 whole entry, looked up): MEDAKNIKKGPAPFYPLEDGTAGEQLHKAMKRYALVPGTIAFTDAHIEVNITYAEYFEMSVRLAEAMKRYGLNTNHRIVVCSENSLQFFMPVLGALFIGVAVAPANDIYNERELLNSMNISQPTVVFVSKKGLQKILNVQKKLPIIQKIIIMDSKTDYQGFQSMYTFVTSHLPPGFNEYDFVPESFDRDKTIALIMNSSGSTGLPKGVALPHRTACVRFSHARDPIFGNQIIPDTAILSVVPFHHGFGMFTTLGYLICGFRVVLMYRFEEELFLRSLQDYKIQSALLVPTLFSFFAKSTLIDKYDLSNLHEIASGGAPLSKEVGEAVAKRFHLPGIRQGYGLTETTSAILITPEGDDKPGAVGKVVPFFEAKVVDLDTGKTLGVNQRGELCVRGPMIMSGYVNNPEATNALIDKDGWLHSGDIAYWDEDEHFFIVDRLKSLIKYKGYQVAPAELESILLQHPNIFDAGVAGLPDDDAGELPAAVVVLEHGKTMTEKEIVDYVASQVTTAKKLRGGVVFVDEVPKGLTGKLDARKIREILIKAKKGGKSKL
Chain of Nuclear receptor subfamily 1 group I member 3 (Homo sapiens) (Q14994 whole entry, looked up): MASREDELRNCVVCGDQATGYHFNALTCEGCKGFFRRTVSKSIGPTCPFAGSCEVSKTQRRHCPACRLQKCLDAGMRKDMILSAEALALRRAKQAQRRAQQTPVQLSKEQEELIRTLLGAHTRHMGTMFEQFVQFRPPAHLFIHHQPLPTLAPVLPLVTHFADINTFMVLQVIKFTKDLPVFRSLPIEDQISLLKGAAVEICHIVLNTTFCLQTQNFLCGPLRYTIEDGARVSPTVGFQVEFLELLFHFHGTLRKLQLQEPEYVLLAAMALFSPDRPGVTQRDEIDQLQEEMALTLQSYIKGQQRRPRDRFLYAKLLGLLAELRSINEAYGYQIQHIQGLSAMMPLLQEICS
Chain of Thyrotropin receptor (Homo sapiens) (P16473 whole entry, looked up): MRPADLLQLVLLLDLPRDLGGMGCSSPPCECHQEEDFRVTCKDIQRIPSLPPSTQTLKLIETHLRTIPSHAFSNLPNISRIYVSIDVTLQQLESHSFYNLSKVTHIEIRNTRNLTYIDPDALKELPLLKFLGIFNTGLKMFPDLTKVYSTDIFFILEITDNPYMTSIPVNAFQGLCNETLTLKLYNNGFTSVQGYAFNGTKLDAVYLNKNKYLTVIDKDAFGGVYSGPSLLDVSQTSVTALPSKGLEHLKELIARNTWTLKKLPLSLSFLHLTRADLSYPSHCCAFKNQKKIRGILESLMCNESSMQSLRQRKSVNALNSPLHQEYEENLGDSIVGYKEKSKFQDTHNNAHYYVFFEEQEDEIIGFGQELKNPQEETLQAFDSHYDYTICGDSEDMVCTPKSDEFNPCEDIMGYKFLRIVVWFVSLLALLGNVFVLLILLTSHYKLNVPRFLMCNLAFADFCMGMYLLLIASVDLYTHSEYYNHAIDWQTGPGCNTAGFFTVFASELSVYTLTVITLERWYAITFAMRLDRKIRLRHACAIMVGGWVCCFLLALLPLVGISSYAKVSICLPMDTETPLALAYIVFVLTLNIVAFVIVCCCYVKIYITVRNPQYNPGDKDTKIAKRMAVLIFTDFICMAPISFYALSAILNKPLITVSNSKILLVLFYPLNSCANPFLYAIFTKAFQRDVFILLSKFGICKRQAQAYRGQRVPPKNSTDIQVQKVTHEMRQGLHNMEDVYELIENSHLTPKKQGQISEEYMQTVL

Turning to `COc1c(Cl)c(Cl)c(Cl)c(Cl)c1Cl`, the Potency result in [1], in experiment [2], in [3], in experiment [4], in [5] and in experiment [6] was “inactive” each time. Besides, the Potency result in [7], in experiment [8], in experiment [9], in experiment [10], in [11] and in experiment [12] was “inactive” each time. Moreover, the Potency entry in experiment [14], in experiment [15], in experiment [16] and in [17] was “inactive” each time. Further, in [13], the activity change, positive = activation is 0.259% (inactive) and 0.227% (inactive).

For the compound `c1ccncc1`, the Potency result in [1], in [2], in [3], in experiment [4], in experiment [18] and in experiment [5] was “inactive” throughout. For the same compound, the Potency result in experiment [8], in [9], in experiment [10], in experiment [11], in experiment [14] and in experiment [15] was “inactive” in each case. The Potency entry in [16] and in [17] was “inactive” in each case.

As to `CCCCC(CC)COP(=O)(OCC(CC)CCCC)OCC(CC)CCCC` (stereo not drawn), the Potency result in experiment [1], in experiment [2], in experiment [3], in [4], in [18] and in experiment [5] was “inactive” each time. For the same compound, the Potency entry in experiment [8], in experiment [9], in experiment [10], in [11], in [14] and in experiment [15] was “inactive” throughout. The Potency entry in experiment [16], in [19] and in [17] was “inactive” in each case.

In the case of `CN(C)c1nc(N(C)C)nc(N(C)C)n1`, the Potency entry in experiment [1], in [2], in experiment [3], in experiment [4], in experiment [5] and in [8] was “inactive” in each case. The Potency entry in experiment [9], in experiment [11], in [14], in experiment [15] and in experiment [19] was “inactive” each time.

Take `C[C@]12CCC(=O)C=C1CC[C@@H]1[C@@H]2C(=O)C[C@@]2(C)[C@H]1CC[C@]2(O)C(=O)CO`: the Potency result in [1], in [2], in experiment [3], in experiment [4], in experiment [18] and in experiment [5] was “inactive” throughout. For the same compound, the Potency entry in [9], in experiment [11], in [14], in [15], in experiment [16] and in experiment [19] was “inactive” each time.

In the case of `Oc1ccc(O)cc1`, the Potency result in experiment [1], in experiment [2], in [3], in experiment [4], in experiment [5] and in experiment [9] was “inactive” each time. Moreover, the Potency entry in [14], in [16], in experiment [19] and in experiment [17] was “inactive” each time. Besides, the Potency in experiment [18] is 30.5 µM (active) and 34.4 µM (active).

Regarding `C=C(C)C1CC=C(C)CC1` (stereo not drawn), the Potency entry in [1], in experiment [2], in [3], in experiment [4], in [18] and in experiment [5] was “inactive” in each case. In addition, the Potency entry in experiment [9], in experiment [10], in experiment [14], in [15], in [16] and in experiment [19] was “inactive” in each case. Also, the Potency result in experiment [17] was “inactive”. Further, in [20], the call was inactive.

`CCCCC(CC)COC(=O)c1ccc(N(C)C)cc1` (stereo not drawn): the Potency entry in [1], in [2], in [3], in [4], in experiment [5] and in [8] was “inactive” in each case. Moreover, the Potency entry in experiment [9], in experiment [10], in experiment [14], in experiment [15], in experiment [19] and in experiment [17] was “inactive” throughout. Besides, in experiment [18], the Potency was 24.5 µM (active) and inactive. Also, in [20], the outcome was inactive.
